Structures are written as SMILES. The campaign covered roughly 220,000 compounds. About 16,000 (7.3%) were called active. Inconclusive results (about 25%) are left out. The rule behind the calls is not given here. Only a selection was taken, and actives are over-represented in it overall.

For this assay, the target named is T1, Aldehyde dehydrogenase 1A1 (Homo sapiens) (UniProt P00352).
T1 sequence (whole entry): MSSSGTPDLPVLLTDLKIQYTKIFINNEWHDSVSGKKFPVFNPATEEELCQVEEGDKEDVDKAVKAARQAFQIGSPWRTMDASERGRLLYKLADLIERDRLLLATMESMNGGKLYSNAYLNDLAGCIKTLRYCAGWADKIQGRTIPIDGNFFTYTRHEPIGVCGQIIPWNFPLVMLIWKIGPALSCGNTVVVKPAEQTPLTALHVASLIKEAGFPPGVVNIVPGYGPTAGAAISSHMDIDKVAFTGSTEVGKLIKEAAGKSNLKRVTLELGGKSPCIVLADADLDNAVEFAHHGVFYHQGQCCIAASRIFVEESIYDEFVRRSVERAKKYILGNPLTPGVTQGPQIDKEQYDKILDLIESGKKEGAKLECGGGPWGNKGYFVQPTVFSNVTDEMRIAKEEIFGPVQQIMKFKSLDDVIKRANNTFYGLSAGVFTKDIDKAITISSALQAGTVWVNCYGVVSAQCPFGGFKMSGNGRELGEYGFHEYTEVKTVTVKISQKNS
Kind of assay: qHTS Assay for Inhibitors of Aldehyde Dehydrogenase 1 (ALDH1A1). [Related pubchem assays: 1030 (qHTS Validation Assay for Inhibitors of aldehyde dehydrogenase 1 (ALDH1A1))]. Format: functional.
For `O=C(c1no[n+]([O-])c1C(=O)c1csc2ccccc12)c1csc2ccccc12`, the Potency is 3.55 µM (active).
For `O=C(Cn1c2ccccc2c(=O)c2cc([N+](=O)[O-])ccc21)Nc1ccccc1Cl` the value was “inactive”; for `CCOC(=O)CN1C(=O)N[C@@H](c2cccc(C(F)(F)F)c2)C(C(=O)OC)=C1C`, “inactive”.
The same measure for `CCc1ccc(Oc2coc3cc(OCC(=O)Nc4cc(C)ccc4C)ccc3c2=O)cc1`: “inactive”.
The same measure for `O=C(/C=C/c1ccc(Cl)cc1)c1cccs1`: 12.6 µM (active); for `CC(C(=O)NN=C(c1ccccc1)c1ccccc1)N1CCCC1` (centres undefined): “inactive”.
`CC(=O)OCc1ccccc1`: the Potency is 20 µM (active).
For `COc1ccc(N2CC(C(=O)OCC(=O)c3cccc(OC)c3)CC2=O)cc1` (centres undefined) the value was 224 µM (active); for `O=C(N/N=C/c1ccc2c(c1)OCO2)c1ccc(Br)o1`, “inactive”; for `C[C@@H]1C[C@H]2[C@@H]3C[C@H](F)C4=CC(=O)C=C[C@]4(C)[C@@]3(F)[C@@H](O)C[C@]2(C)[C@@]1(O)C(=O)CO`, “inactive”.
Regarding `CCOC(=O)N1CCN(c2nc3ccccc3nc2C(C#N)C(=O)NCCc2ccccc2)CC1` (centres undefined), the Potency was 398 µM (active).
For `O=C(O)c1ccc2c(c1)CC(c1ccccc1)OC2=O` (centres undefined) the value was “inactive”.
For `CC(C)C1SC(N/N=C/c2ccco2)=NC1=O` (centres undefined) the value was 200 µM (active).
Regarding `N#CC1=C(N)Oc2c(oc(CO)cc2=O)C12C(=O)Nc1ccc(Cl)cc12` (centres undefined), the Potency entry was “inactive”.
